Experimental data taken from the supplement of paper PMC11732987, “Enantioselective OTUD7B fragment discovery through chemoproteomics screening and high-throughput optimisation” (Communications Chemistry, 2025).

Tests used:
Assay in all cases: log2 ratio of Biotin-Ahx-Ub-VS probe labelling (fragment/DMSO); higher = less target engagement (more negative = stronger competition), active = hit call of the paper (q ≤ 0.05, log2 ratio ≤ -1)
Conditions in all cases: compound concentration: 200 uM; treatment time: 3 h
[1] = target: T1, OTUD6B (UniProt Q8N6M0)
T1 sequence (whole entry): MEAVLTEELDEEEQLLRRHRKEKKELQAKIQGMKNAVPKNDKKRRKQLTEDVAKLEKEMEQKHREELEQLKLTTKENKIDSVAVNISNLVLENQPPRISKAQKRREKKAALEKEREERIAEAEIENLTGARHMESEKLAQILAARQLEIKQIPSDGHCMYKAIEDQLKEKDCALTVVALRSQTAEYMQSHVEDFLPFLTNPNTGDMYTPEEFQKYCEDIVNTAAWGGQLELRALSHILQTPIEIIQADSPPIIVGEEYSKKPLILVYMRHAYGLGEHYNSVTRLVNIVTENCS
Method in brief: (§1)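 HEK293T lysate (495 µg per sample, in Tris/CHAPS/IGEPAL buffer with protease inhibitors) was exposed in triplicate for 3 h to fragment at 200 µM or to vehicle, then to Biotin-Ahx-Ub-VS at 0.5 µM final for 1 h. Labelled DUBs were enriched on NeutrAvidin, digested with LysC and trypsin, and analysed by diaPASEF LC-MS/MS. Spectronaut label-free quantities were normalised to the global median, and values are average log2 ratios of fragment over vehicle from an unpaired t-test. Only proteins with ≥2 unique peptides were used.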

[2] = target: T2, OTUD7B (UniProt Q6GQQ9)
T2 sequence (whole entry): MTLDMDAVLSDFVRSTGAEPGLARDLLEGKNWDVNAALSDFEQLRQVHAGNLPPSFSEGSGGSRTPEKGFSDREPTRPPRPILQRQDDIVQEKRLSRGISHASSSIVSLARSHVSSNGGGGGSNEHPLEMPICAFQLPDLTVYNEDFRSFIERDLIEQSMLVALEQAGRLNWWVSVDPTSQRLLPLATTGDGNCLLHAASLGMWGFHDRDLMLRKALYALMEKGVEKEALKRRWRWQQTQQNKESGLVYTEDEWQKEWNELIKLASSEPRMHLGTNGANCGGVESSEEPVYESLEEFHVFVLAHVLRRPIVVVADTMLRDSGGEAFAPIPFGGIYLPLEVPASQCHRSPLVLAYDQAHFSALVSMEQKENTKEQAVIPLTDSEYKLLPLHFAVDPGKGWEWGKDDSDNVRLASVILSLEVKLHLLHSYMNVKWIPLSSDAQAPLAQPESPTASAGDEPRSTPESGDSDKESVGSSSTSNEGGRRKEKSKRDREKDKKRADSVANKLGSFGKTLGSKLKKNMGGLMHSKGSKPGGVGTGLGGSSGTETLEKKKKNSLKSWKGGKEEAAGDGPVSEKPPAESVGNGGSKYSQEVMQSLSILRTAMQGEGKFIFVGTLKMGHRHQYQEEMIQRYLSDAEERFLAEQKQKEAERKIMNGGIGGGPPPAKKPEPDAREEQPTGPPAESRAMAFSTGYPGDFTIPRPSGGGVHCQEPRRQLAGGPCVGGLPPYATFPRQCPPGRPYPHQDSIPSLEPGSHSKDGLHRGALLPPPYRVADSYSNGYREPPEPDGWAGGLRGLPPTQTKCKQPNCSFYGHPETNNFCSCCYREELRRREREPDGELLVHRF
Method in brief: as §1

[3] = target: PRPF8 (UniProt Q6P2Q9)
Method in brief: as §1

[4] = target: T3, PSMD7 (UniProt P51665)
T3 sequence (whole entry): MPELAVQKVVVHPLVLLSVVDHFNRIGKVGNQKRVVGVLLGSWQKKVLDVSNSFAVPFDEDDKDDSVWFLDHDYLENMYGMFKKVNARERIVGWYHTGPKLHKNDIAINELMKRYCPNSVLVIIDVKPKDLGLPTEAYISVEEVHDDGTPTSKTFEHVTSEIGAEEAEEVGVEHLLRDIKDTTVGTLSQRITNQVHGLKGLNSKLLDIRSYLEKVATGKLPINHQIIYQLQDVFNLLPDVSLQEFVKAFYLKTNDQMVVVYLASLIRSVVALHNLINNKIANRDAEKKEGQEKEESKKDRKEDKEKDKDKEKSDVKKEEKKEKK
Method in brief: as §1

[5] = target: UCHL1 (UniProt P09936)
UCHL1, sequence (P09936 whole entry, looked up): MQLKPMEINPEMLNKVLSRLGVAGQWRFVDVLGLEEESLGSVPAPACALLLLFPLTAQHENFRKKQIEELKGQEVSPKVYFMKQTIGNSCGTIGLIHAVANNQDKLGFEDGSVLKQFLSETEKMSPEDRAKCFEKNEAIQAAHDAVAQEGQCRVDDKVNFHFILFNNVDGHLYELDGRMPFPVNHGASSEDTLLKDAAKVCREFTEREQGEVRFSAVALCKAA
Method in brief: as §1

[6] = target: T4, UCHL3 (UniProt P15374)
T4 sequence (whole entry): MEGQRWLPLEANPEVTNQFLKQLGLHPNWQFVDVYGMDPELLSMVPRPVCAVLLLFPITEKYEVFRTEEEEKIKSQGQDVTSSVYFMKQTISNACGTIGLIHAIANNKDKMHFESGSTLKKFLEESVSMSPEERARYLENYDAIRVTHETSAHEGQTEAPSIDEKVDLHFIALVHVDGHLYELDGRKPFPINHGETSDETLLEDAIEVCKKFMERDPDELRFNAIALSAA
Method in brief: as §1

[7] = target: T5, UCHL5 (UniProt Q9Y5K5)
T5 sequence (whole entry): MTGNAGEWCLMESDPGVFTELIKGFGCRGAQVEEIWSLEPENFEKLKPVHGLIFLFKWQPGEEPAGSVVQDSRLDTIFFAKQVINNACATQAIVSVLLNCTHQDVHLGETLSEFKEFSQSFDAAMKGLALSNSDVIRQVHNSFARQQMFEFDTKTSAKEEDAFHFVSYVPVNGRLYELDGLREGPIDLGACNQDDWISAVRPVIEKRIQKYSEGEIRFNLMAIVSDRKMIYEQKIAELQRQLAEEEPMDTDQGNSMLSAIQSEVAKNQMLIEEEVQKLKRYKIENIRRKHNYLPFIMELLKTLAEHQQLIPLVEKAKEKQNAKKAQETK
Method in brief: as §1

[8] = target: USP10 (UniProt Q14694)
USP10, sequence (Q14694 whole entry): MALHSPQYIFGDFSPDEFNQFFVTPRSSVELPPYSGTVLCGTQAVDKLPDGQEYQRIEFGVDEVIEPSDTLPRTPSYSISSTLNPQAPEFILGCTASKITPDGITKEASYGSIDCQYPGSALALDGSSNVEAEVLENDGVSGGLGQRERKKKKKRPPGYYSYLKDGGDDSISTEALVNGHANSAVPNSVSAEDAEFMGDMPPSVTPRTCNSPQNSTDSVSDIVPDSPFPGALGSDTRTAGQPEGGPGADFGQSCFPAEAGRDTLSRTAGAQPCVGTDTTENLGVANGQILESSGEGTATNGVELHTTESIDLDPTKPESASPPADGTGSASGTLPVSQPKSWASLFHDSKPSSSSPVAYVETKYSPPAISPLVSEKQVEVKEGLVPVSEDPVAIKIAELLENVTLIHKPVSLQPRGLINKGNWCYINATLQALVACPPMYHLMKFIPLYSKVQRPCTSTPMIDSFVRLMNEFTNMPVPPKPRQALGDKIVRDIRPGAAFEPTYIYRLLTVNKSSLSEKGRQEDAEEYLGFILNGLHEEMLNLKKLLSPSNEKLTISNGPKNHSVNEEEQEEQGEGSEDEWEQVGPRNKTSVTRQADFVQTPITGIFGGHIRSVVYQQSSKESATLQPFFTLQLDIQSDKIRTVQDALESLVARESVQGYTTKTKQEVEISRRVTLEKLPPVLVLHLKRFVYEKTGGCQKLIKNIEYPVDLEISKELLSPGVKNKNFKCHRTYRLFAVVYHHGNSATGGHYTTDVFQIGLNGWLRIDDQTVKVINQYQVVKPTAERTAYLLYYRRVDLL
Method in brief: as §1

[9] = target: T6, USP15 (UniProt Q9Y4E8)
T6 sequence (whole entry): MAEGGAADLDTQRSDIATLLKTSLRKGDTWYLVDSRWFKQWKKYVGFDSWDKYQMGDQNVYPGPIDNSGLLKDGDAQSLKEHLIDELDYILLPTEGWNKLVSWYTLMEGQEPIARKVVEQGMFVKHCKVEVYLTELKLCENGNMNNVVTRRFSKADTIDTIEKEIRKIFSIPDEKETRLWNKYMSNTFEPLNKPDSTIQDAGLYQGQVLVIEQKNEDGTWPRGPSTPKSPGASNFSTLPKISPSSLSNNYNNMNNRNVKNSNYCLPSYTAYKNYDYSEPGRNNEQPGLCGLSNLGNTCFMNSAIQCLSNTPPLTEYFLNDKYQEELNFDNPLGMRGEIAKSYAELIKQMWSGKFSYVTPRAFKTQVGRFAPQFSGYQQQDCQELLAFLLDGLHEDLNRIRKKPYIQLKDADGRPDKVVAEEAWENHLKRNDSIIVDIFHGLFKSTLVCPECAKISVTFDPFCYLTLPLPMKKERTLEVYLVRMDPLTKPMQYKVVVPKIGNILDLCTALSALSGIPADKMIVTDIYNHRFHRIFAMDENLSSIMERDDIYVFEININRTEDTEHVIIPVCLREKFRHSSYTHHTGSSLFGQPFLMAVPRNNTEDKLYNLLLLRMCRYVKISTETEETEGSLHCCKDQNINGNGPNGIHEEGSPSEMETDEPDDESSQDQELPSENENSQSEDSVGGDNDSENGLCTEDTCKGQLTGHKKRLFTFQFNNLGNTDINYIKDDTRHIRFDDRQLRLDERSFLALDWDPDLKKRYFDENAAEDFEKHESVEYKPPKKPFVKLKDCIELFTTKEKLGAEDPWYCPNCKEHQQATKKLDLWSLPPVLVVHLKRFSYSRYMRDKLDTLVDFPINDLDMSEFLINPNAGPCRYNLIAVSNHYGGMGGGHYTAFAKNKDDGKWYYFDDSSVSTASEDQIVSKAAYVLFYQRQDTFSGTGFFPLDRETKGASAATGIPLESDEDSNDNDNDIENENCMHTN
Method in brief: as §1

[10] = target: USP16 (UniProt Q9Y5T5)
USP16, sequence (Q9Y5T5 whole entry, looked up): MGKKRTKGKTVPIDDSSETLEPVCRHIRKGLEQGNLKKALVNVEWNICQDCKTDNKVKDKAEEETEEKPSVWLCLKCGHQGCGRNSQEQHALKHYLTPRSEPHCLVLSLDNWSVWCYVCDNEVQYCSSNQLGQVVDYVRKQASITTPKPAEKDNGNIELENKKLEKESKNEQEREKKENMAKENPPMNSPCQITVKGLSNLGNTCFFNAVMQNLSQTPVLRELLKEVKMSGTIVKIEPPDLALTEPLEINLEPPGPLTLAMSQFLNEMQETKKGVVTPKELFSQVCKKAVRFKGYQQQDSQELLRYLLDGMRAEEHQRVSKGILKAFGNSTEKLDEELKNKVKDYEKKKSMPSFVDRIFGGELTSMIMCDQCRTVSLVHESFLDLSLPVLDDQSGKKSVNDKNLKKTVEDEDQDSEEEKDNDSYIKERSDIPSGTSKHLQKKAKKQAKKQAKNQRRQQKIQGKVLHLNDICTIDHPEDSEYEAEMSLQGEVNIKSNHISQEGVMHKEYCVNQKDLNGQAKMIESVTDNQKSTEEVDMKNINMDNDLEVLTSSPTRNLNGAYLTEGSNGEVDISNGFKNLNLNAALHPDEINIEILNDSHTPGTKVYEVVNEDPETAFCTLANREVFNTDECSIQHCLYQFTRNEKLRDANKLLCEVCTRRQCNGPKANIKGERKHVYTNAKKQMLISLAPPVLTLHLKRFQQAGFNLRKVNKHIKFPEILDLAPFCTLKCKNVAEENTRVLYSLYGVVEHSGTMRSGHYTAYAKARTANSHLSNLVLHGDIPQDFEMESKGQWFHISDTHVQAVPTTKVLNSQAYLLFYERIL
Method in brief: as §1

Measured: log2 ratio of Biotin-Ahx-Ub-VS probe labelling

CC(O)CC1CCN(C(=O)CCl)CC1 (stereo not given)
inactive: [1] -0.0339 | [2] -0.302 | [3] 0.0532 | [4] -0.0764 | [6] 0.294 | [7] -0.019 | [8] -0.0376 | [9] -0.0583 | [10] -0.771
active: [5] -1.53
